Records with an inconclusive call do not appear. Unmarked numbers belong to inactive results. Activity calls are given as the source filed them. Unless noted, calls follow the shape of the full dose curve.

The values below come from PubChem BioAssay (Tox21).
% is scaled to controls: 0 for no effect and ±100 for the full control effect.

A short description of one assay: qHTS assay for small molecule agonists of the antioxidant response element (ARE) signaling pathway (AID 743202; active = well fitted activation curve with a large enough effect in the signal ratio in the repeat runs, not every such curve was filed as active; the % refers to the signal ratio; also: potency is read from the fitted curve at half-maximal effect). The following applies: HepG2 ARE-bla reporter, beta-lactamase FRET, 16 h; series mostly up to 73.3 µM; activation: at the top concentration. The essentials:
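Quantitative high-throughput format in HepG2 cells bearing an integrated ARE-beta-lactamase reporter. Compound exposure lasted 16 h at 37 C, and fluorescence was read 2 h after adding LiveBLAzer B/G substrate at room temperature.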
Turning to `O=C(Nc1ccc([N+](=O)[O-])cc1)Nc1ccc([N+](=O)[O-])cc1`, the Potency is 2.66 µM (active).

As for `CCOC(=O)/C=C/C(=O)O`, the Potency was 9.69 µM (active). As to `CC(Cl)C(Cl)Cl` (stereo unspecified), the “activation” value is 0.523%. On to `C=CCOC(=O)/C=C\C(=O)OCC=C`, for which the Potency is 27.8 µM (active).

Consider `CO[Si](C)(OC)OC`, for which the “activation” value was -5.6%. As to `Cc1nc2ccccc2s1`, the “activation” value was -8.27% [at 94.8 µM]. As to `CN(C)C(=O)Nc1ccc(Oc2ccc(Cl)cc2)cc1`, the Potency was 19.3 µM (active). Still for that read-out and setting: in the case of `Cc1oncc1C(=O)Nc1ccc(C(F)(F)F)cc1` it was 30.6 µM (active).

As to `CN1CCN(c2c(F)cc3c(=O)c(C(=O)O)cn4c3c2OCN4C)CC1`, the “activation” value is -1.9% [at 34.3 µM]. As to `[O]=[Bi]`, the activation was -9.19% [at 8.36 µM]. In the case of `CCC(C(=O)OCCOCCN(CC)CC)c1ccccc1` (stereo unspecified), the “activation” value is 0.142%.

Consider `CC(N)CN` (stereo unspecified), for which the “activation” value was -6.87% [at 94.8 µM]. As to `Nc1nccs1`, the “activation” value was -1.24%. Take `CC[C@@H]([C@H](C)O)n1ncn(-c2ccc(N3CCN(c4ccc(OC[C@@H]5CO[C@@](Cn6cncn6)(c6ccc(F)cc6F)C5)cc4)CC3)cc2)c1=O`: the Potency was 10.6 µM (active).

As for `CN1C(=O)CC(C)(c2ccccc2)C1=O` (stereo unspecified), the “activation” value was -3.48%.

For the compound `N#C[C@@H]1C[C@@H]2C[C@@H]2N1C(=O)[C@@H](N)C12CC3CC(CC(O)(C3)C1)C2`, the “activation” value is -1.2%. As to `OCC1CC=CCC1` (stereo unspecified), the “activation” value was -9.02%. Take `CCCCC(CC)C(=O)OCCOCCOCCOCCOC(=O)C(CC)CCCC` (stereo unspecified): the “activation” value is 1.92%.

The nature of the next assay: qHTS assay for small molecule agonists of the antioxidant response element (ARE) signaling pathway - cell viability counter screen (AID 743203). Also: nearly all actives have a fitted effect of over 55% in size. The settings on record: ARE-bla HepG2 viability, CellTiter-Glo luminescence, 16 h; series mostly up to 73.3 µM; viability change, negative = cytotoxic: at the top concentration. The essentials:
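Cells (ARE-bla HepG2, 2,000/well) receive DMSO-dissolved compounds after a 5 hrs rest. Plates incubate 16 hrs at 37C/5% CO2. CellTiter-Glo luminescence is then recorded after 30 min at room temperature.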
(In general: qHTS replaces the single test concentration by a dilution series.)
`CCCCCC=CCC=CCCCCCCCC(=O)OCC`: the “viability change, negative = cytotoxic” value is -21.6%. `C/C=C/C=C/CCCCCCCO`: the “viability change, negative = cytotoxic” value is -11.4%. With `C=CC(C)=CCC=C(C)C`, the “viability change, negative = cytotoxic” value was -22%. Still for that read-out and setting: in the case of `CCOC(=O)/C=C/C(=O)O` it was -4.21%; in that of `CNC(=O)N(c1ccccc1)c1ccccc1`, -0.164% [at 94.8 µM]; in that of `CC(Cl)C(Cl)Cl` (stereo unspecified), -0.756%.

As to `CC(C)c1nnc2ccc(-c3ocnc3-c3cc(F)ccc3F)cn12`, the “viability change, negative = cytotoxic” value was 10.5%. Turning to `CCOC(=O)[C@@H](C)Oc1ccc(Oc2nc3ccc(Cl)cc3o2)cc1`, the “viability change, negative = cytotoxic” value is 5.71%. Turning to `CCCCCCCCCCCCCCC[C@H](O)[C@@H](N)CO`, the “viability change, negative = cytotoxic” value was -27.5%. Take `CC(=O)Oc1ccc2c(c1)CC[C@@H]1[C@@H]2CC[C@]2(C)[C@@H](O)CC[C@@H]12`: the “viability change, negative = cytotoxic” value was 11.1%. Regarding `C=CCOC(=O)/C=C\C(=O)OCC=C`, the “viability change, negative = cytotoxic” value is 17.7% [at 94.8 µM].

Regarding `CC1CC(O)CC(C)(C)C1` (stereo unspecified), the “viability change, negative = cytotoxic” value was -6.19%. On to `COc1ccc(C(=O)c2cccc(O)c2)c(OC)c1`, for which the “viability change, negative = cytotoxic” value is -1.18%. With `CO[Si](C)(OC)OC`, the “viability change, negative = cytotoxic” value is 6.27%.

Consider `Cc1nc2ccccc2s1`, for which the “viability change, negative = cytotoxic” value was 0.143% [at 94.8 µM]. Still for that read-out and setting: then `CN(C)C(=O)Nc1ccc(Oc2ccc(Cl)cc2)cc1`, with 11.4%; and `C[Si](NC1CCCCC1)(NC1CCCCC1)NC1CCCCC1`, with -15.8%; and `CCCCCCCC/C=C\CCCCCCCC(=O)OC(CO)CO`, with 0.246%. On to `Cc1oncc1C(=O)Nc1ccc(C(F)(F)F)cc1`, for which the “viability change, negative = cytotoxic” value is -13.1%.

With `CSc1ccc(Oc2ccc(S(N)(=O)=O)cc2CN(C)C)cc1C`, the “viability change, negative = cytotoxic” value was -22%.

As for `Cc1nc2ccccn2c(=O)c1CCN1CCC(C(=O)c2ccc(F)cc2)CC1`, the “viability change, negative = cytotoxic” value was -1.13%. In the case of `CN1CCN(c2c(F)cc3c(=O)c(C(=O)O)cn4c3c2OCN4C)CC1`, the “viability change, negative = cytotoxic” value was 0.241% [at 34.3 µM]. As to `[O]=[Bi]`, the viability change, negative = cytotoxic was -0.248% [at 8.36 µM]. Consider `CCC(C(=O)OCCOCCN(CC)CC)c1ccccc1` (stereo unspecified), for which the “viability change, negative = cytotoxic” value was -5.5%. `CC(N)CN` (stereo unspecified): the “viability change, negative = cytotoxic” value was -4.11% [at 94.8 µM]. Turning to `CCOC(=O)c1ccccc1C`, the “viability change, negative = cytotoxic” value was -13.8%. As to `Nc1nccs1`, the “viability change, negative = cytotoxic” value was 0.866%. Same read-out and setting: then `CC[C@@H]([C@H](C)O)n1ncn(-c2ccc(N3CCN(c4ccc(OC[C@@H]5CO[C@@](Cn6cncn6)(c6ccc(F)cc6F)C5)cc4)CC3)cc2)c1=O`, with -20.9%; and `CC(C)CCCC(=O)O`, with 15.2%; and `CN(C(=O)C(Cl)Cl)c1ccc(OC(=O)c2ccco2)cc1`, with -9.16%. Turning to `CN1C(=O)CC(C)(c2ccccc2)C1=O` (stereo unspecified), the “viability change, negative = cytotoxic” value is 6.33%. On the same count and under the same terms, then `N#C[C@@H]1C[C@@H]2C[C@@H]2N1C(=O)[C@@H](N)C12CC3CC(CC(O)(C3)C1)C2`, with 10.5%; and `Cc1occc1C(=O)Nc1ccc(C(=O)N2CCC(F)(F)/C(=C\C(=O)N3CCC(N4CCCCC4)CC3)c3ccccc32)cc1`, with -17.7% [at 34.3 µM]. Take `OCC1CC=CCC1` (stereo unspecified): the “viability change, negative = cytotoxic” value was 6.84%. Turning to `O=C(c1ccc(O)cc1)c1ccc(Cl)cc1`, the “viability change, negative = cytotoxic” value was -20.2% [at 94.8 µM]. Turning to `CO/N=C1\CN(c2nc3c(cc2F)c(=O)c(C(=O)O)cn3C2CC2)CC1CN` (stereo unspecified), the “viability change, negative = cytotoxic” value was 2.92%. Same read-out and setting: in the case of `CCCCC(CC)C(=O)OCCOCCOCCOCCOC(=O)C(CC)CCCC` (stereo unspecified) it was 4.63%; in that of `CC(=O)OCC(=O)[C@H]1CC[C@H]2[C@@H]3CCC4=CC(=O)CC[C@]4(C)[C@H]3CC[C@]12C`, -4.08%.
